# Laboratory results as given in the supplement of paper PMC11732987, “Enantioselective OTUD7B fragment discovery through chemoproteomics screening and high-throughput optimisation” (Communications Chemistry, 2025).
# Unmarked numbers belong to inactive results.
# Legend:
# Assay in all cases: log2 ratio of Biotin-Ahx-Ub-VS probe labelling (fragment/DMSO); higher = less target engagement (more negative = stronger competition), active = hit call of the paper (q ≤ 0.05, log2 ratio ≤ -1)
# Conditions in all cases: compound concentration: 200 uM; treatment time: 3 h
# OTUD6B = biological target: T1, OTUD6B (UniProt Q8N6M0)
# T1 sequence (whole entry): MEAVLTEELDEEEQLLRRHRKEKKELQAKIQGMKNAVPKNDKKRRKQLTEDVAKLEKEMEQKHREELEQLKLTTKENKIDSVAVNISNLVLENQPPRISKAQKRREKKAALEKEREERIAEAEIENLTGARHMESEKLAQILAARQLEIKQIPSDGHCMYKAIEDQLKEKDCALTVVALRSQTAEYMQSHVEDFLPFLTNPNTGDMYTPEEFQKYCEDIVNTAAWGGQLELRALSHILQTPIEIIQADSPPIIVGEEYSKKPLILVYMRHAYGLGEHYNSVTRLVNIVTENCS
# In short: (§1)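 Lysate from HEK293T cells, 495 µg per sample in Tris/CHAPS/IGEPAL buffer with protease inhibitors, was treated for 3 h in triplicate with fragment at 200 µM or vehicle. Biotin-Ahx-Ub-VS was next added at 0.5 µM final for 1 h. The labelled DUBs were enriched with NeutrAvidin, digested with LysC and trypsin, and run by diaPASEF LC-MS/MS, with values given as average log2 fragment/vehicle ratios by unpaired t-test on global-median-normalised Spectronaut quantities of proteins with ≥2 unique peptides.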
# OTUD7B = biological target: T2, OTUD7B (UniProt Q6GQQ9)
# T2 sequence (whole entry): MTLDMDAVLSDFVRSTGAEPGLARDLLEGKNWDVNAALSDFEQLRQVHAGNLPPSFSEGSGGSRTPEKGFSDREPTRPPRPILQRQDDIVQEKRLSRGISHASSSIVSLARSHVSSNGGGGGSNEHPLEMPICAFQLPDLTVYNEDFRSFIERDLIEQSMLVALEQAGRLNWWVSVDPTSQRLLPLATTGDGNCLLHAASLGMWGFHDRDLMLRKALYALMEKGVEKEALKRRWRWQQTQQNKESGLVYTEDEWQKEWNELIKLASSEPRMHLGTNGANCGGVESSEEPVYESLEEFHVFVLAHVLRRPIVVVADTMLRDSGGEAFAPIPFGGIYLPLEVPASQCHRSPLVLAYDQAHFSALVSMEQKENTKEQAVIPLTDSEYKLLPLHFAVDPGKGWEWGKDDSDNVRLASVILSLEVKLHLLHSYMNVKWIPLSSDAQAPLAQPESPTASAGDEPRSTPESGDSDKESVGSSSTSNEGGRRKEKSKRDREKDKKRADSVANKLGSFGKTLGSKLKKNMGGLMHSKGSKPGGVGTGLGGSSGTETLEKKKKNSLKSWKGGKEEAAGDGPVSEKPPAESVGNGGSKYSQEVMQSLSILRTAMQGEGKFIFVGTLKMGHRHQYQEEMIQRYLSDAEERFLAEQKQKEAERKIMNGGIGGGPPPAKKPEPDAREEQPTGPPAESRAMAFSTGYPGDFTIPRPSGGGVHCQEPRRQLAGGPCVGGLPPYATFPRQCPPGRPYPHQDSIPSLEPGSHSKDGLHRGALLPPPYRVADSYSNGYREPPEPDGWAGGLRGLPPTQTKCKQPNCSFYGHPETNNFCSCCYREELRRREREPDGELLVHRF
# In short: as §1
# PRPF8 = PRPF8 (UniProt Q6P2Q9)
# In short: as §1
# PSMD7 = biological target: T3, PSMD7 (UniProt P51665)
# T3 sequence (whole entry): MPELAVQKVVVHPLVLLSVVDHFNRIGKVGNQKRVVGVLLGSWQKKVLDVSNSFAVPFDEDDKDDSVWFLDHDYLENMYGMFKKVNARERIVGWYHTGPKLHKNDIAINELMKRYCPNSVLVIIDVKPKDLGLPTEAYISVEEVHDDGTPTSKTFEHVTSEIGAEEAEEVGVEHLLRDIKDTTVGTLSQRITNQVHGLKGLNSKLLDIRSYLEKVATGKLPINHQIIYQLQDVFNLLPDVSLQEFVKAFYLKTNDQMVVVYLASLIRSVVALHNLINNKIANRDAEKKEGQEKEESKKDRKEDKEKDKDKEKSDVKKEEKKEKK
# In short: as §1
# UCHL1 = UCHL1 (UniProt P09936)
# Sequence of UCHL1 (P09936 whole entry, looked up): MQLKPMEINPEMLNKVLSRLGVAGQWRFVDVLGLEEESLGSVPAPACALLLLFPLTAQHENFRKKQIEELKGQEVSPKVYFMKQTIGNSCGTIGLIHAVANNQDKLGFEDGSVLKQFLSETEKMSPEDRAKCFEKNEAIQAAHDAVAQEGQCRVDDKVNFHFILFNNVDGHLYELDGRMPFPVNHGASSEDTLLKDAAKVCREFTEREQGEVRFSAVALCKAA
# In short: as §1
# UCHL3 = biological target: T4, UCHL3 (UniProt P15374)
# T4 sequence (whole entry): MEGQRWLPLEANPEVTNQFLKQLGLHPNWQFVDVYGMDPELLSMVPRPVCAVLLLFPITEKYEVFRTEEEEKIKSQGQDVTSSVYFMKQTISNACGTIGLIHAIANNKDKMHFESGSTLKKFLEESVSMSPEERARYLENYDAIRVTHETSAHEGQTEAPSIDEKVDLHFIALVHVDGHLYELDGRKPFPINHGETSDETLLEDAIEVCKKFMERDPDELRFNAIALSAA
# In short: as §1
# UCHL5 = biological target: T5, UCHL5 (UniProt Q9Y5K5)
# T5 sequence (whole entry): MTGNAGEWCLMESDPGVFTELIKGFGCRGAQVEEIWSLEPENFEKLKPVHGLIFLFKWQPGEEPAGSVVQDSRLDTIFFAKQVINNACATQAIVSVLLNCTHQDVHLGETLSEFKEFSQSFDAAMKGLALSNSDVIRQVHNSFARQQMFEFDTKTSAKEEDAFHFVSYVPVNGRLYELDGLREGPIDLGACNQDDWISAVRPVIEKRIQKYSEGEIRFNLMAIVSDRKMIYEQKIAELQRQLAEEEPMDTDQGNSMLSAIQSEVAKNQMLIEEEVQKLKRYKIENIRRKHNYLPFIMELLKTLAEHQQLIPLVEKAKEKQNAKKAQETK
# In short: as §1
# USP10 = USP10 (UniProt Q14694)
# Sequence of USP10 (Q14694 whole entry): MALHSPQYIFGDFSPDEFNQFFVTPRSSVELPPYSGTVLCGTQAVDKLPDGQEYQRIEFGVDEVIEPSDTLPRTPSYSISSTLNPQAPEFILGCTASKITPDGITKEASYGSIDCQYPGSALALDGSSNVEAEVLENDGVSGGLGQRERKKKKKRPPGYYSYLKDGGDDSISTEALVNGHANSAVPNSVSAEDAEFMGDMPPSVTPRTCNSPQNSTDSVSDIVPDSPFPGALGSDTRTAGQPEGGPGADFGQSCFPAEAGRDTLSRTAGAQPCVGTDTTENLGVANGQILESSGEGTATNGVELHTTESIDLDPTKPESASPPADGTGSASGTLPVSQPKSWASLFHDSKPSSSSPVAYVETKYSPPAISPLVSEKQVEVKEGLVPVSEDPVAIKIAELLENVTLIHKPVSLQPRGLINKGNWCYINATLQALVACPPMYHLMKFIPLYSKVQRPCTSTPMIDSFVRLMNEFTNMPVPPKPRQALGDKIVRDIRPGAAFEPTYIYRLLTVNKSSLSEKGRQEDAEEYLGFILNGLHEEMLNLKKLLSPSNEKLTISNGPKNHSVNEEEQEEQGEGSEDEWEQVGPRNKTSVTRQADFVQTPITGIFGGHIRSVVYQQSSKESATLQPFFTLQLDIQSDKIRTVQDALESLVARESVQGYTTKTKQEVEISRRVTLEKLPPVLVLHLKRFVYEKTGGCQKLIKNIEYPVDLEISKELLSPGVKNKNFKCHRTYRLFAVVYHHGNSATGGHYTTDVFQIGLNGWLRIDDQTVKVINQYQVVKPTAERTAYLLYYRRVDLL
# In short: as §1
# USP15 = biological target: T6, USP15 (UniProt Q9Y4E8)
# T6 sequence (whole entry): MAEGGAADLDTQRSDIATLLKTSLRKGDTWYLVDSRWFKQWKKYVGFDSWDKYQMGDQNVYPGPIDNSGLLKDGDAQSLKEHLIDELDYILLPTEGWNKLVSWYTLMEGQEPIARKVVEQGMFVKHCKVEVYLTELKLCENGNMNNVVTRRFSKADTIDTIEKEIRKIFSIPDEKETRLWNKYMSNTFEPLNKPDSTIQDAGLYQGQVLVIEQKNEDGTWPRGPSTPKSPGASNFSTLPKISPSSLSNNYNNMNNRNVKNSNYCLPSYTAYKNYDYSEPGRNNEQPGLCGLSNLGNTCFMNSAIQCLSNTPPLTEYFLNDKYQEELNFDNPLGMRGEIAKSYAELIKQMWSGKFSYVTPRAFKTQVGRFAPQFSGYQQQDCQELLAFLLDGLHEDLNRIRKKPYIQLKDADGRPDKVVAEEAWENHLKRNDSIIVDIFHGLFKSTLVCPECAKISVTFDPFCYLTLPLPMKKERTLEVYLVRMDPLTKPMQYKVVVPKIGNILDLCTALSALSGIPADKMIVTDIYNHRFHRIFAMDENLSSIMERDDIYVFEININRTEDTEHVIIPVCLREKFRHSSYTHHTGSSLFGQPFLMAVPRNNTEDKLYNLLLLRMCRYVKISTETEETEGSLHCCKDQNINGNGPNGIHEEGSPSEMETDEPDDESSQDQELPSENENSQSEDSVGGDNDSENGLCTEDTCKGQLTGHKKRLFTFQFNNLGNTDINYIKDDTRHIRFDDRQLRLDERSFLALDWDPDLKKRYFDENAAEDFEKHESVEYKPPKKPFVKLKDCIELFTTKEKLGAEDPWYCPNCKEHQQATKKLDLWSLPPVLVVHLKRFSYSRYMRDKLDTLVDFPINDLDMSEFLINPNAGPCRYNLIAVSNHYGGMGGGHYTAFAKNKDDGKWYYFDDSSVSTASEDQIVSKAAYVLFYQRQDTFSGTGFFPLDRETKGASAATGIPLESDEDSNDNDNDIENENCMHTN
# In short: as §1
# USP16 = USP16 (UniProt Q9Y5T5)
# Sequence of USP16 (Q9Y5T5 whole entry, looked up): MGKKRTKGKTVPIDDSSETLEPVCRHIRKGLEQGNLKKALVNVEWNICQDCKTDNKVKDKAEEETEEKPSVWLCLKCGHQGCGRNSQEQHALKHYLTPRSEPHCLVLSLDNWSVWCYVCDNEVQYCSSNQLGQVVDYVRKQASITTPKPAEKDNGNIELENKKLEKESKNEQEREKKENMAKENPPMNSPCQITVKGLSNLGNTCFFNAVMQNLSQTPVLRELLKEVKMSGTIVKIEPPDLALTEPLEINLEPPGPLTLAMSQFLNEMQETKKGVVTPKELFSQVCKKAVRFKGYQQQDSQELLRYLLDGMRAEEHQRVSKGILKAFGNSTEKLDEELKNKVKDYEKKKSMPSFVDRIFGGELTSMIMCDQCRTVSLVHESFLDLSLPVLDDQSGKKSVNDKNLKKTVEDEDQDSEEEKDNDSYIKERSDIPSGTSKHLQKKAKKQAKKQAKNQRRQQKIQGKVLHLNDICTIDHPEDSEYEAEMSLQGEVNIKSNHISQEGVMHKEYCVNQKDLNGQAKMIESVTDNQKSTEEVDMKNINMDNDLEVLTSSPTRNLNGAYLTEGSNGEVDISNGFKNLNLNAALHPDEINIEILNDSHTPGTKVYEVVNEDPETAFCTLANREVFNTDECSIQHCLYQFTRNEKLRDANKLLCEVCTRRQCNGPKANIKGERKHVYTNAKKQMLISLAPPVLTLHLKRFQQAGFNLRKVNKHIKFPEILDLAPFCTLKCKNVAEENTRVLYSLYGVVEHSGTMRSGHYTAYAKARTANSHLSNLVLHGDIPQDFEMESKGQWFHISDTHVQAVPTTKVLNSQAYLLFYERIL
# In short: as §1
smiles,measurement,setting,value
O=C(CCl)NC1CCCCNC1=O (stereo not given),log2 ratio of Biotin-Ahx-Ub-VS probe labelling,OTUD6B,-0.522
same,log2 ratio of Biotin-Ahx-Ub-VS probe labelling,OTUD7B,-0.212
same,log2 ratio of Biotin-Ahx-Ub-VS probe labelling,PRPF8,-0.0633
same,log2 ratio of Biotin-Ahx-Ub-VS probe labelling,PSMD7,-0.0971
same,log2 ratio of Biotin-Ahx-Ub-VS probe labelling,UCHL1,-1.46 (active)
same,log2 ratio of Biotin-Ahx-Ub-VS probe labelling,UCHL3,0.241
same,log2 ratio of Biotin-Ahx-Ub-VS probe labelling,UCHL5,-0.137
same,log2 ratio of Biotin-Ahx-Ub-VS probe labelling,USP10,-0.269
same,log2 ratio of Biotin-Ahx-Ub-VS probe labelling,USP15,-0.252
same,log2 ratio of Biotin-Ahx-Ub-VS probe labelling,USP16,-0.792
